In the supplement of paper PMC9950053:
Where a name gives a salt, the structure may show the parent alone.

tested on: Danio rerio larvae (5 dpf); experiment: 1-h baseline activity (% time moving, periods 1-6) minus DMSO control (percentage points); higher = more locomotor activity than DMSO larvae; conditions: 10 µM; exposure time: 3 h pre-incubation + 3 h imaging
Experimental: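 Wild-type 5 dpf zebrafish larvae (n=48 per drug, 96-well plates, 28.5 °C) were exposed to Tocris FDA-approved library compounds at 10 µM (0.1% DMSO) for 3 h before and 3 h during imaging. Images were taken every 6 s during visual and acoustic stimuli, and larvae were tracked with Z-LaP Tracker. Each measure is the treated-group mean minus the DMSO control mean (n=844), in percentage points. This mapping covers compounds with 5-character plate codes.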

SMILES | 1-h baseline activity
CC(=O)Oc1cc2c(s1)CCN(C(C(=O)C1CC1)c1ccccc1F)C2 (configuration not stated) [Prasugrel] | -2.32
C#CCN[C@@H]1CCc2ccccc21 [Rasagiline mesylate] | 4.3
CCc1nc(N)nc(N)c1-c1ccc(Cl)cc1 [Pyrimethamine] | -1.81
O=C(O)C[C@H](O)C[C@H](O)/C=C/c1c(C2CC2)nc2ccccc2c1-c1ccc(F)cc1 [Pitavastatin calcium] | -1.53
CNS(=O)(=O)Cc1ccc2[nH]cc(CCN(C)C)c2c1 [Sumatriptan succinate] | 9.45
NS(=O)(=O)c1cc2c(cc1Cl)NC(C1CC3C=CC1C3)NS2(=O)=O (configuration not stated) [Cyclothiazide] | 0.814
C[C@@H]1C[C@H]2[C@@H]3CCC4=CC(=O)C=C[C@]4(C)[C@@]3(F)[C@@H](O)C[C@]2(C)[C@@]1(O)C(=O)CO [Dexamethasone] | 15.7
Cc1cc2c(s1)Nc1ccccc1N=C2N1CCN(C)CC1 [Olanzapine] | 6.18
CNC(=O)c1cc(Oc2ccc(NC(=O)Nc3ccc(Cl)c(C(F)(F)F)c3)cc2)ccn1 [Sorafenib] | -0.439
CN(C)CCc1c[nH]c2ccc(C[C@H]3COC(=O)N3)cc12 [Zolmitriptan] | 6.44
Clc1ccc2nsnc2c1NC1=NCCN1 [Tizanidine hydrochloride] | -14
CC(C)OC(=O)C(C)(C)Oc1ccc(C(=O)c2ccc(Cl)cc2)cc1 [Fenofibrate] | 6.92
N#C[C@@H]1C[C@@H]2C[C@@H]2N1C(=O)[C@@H](N)C12CC3CC(CC(O)(C3)C1)C2 [Saxagliptin hydrochloride] | 2.3
COc1ccccc1Oc1c(NS(=O)(=O)c2ccc(C(C)(C)C)cc2)nc(-c2ncccn2)nc1OCCO [Bosentan] | 1.43
COc1cc([C@@H]2c3cc4c(cc3[C@@H](O[C@@H]3O[C@@H]5CO[C@@H](C)O[C@H]5[C@H](O)[C@H]3O)[C@H]3COC(=O)[C@H]23)OCO4)cc(OC)c1O [Etoposide] | 4.86
OCc1cc(C(O)CNCCCCCCOCCCCc2ccccc2)ccc1O (configuration not stated) [Salmeterol xinafoate] | 12.2
O=c1n(CCCN2CCN(c3cccc(Cl)c3)CC2)nc2ccccn12 [Trazodone hydrochloride] | -3.8
COCCc1ccc(OCC(O)CNC(C)C)cc1 (configuration not stated) [Metoprolol tartrate] | 3.15
CN(C)C(=N)NC(=N)N [Metformin hydrochloride] | -8.39

SMILES | 1-h baseline activity
CN[C@H]1CC[C@@H](c2ccc(Cl)c(Cl)c2)c2ccccc21 [Sertraline hydrochloride] | -24
COc1cc(N)c(Cl)cc1C(=O)NC1CCN(CCCOc2ccc(F)cc2)CC1OC (configuration not stated) [Cisapride] | -0.963
O=C1CCc2ccc(OCCCCN3CCN(c4cccc(Cl)c4Cl)CC3)cc2N1 [Aripiprazole] | 6.58
CNCc1ccc(-c2[nH]c3cc(F)cc4c3c2CCNC4=O)cc1 [Rucaparib camsylate] | -14.5
NC(=O)OCC(COC(N)=O)c1ccccc1 [Felbamate] | -2.82
C[C@H]1O[C@H](O[C@H]2[C@H](O)[C@@H](O)[C@@H](O[C@H]3[C@H](O)[C@@H](O)C(O)O[C@@H]3CO)O[C@@H]2CO)[C@H](O)[C@@H](O)[C@@H]1N[C@H]1C=C(CO)[C@@H](O)[C@H](O)[C@H]1O (some centres not stated) [Acarbose] | -1.61
CC(=O)Nc1ccc(O)cc1 [Acetaminophen] | 6.48
CC[C@H]1OC(=O)[C@H](C)[C@@H](O[C@H]2C[C@@](C)(OC)[C@@H](O)[C@H](C)O2)[C@H](C)[C@@H](O[C@@H]2O[C@H](C)C[C@H](N(C)C)[C@H]2O)[C@](C)(O)C[C@@H](C)CN(C)[C@H](C)[C@@H](O)[C@]1(C)O [Azithromycin] | -12
CCCC1O[C@@H]2C[C@H]3[C@@H]4CCC5=CC(=O)C=C[C@]5(C)[C@H]4[C@@H](O)C[C@]3(C)[C@]2(C(=O)CO)O1 (some centres not stated) [Budesonide] | 3.74
CC(C)(C(=O)O)c1ccc(C(O)CCCN2CCC(C(O)(c3ccccc3)c3ccccc3)CC2)cc1 (configuration not stated) [Fexofenadine hydrochloride] | 5.08
CCCCCCCN(CC)CCCC(O)c1ccc(NS(C)(=O)=O)cc1 (configuration not stated) [Ibutilide hemifumarate] | -6.03
COc1cc2nccc(Oc3ccc(NC(=O)C4(C(=O)Nc5ccc(F)cc5)CC4)cc3)c2cc1OC | 15.1
OC(c1cc(C(F)(F)F)nc2c(C(F)(F)F)cccc12)C1CCCCN1 (configuration not stated) [Mefloquine hydrochloride] | -2.24
CC(C)COCC(CN(Cc1ccccc1)c1ccccc1)N1CCCC1 (configuration not stated) [Bepridil hydrochloride] | -2.55
OCCN1C[C@H](O)[C@@H](O)[C@H](O)[C@H]1CO [Miglitol] | -2.34
CCCc1nn(C)c2c(=O)[nH]c(-c3cc(S(=O)(=O)N4CCN(C)CC4)ccc3OCC)nc12 [Sildenafil citrate] | -12.4
COc1ccccc1OCC(O)CN1CCN(CC(=O)Nc2c(C)cccc2C)CC1 (configuration not stated) [Ranolazine dihydrochloride] | 8.63
N#Cc1ccc2[nH]cc(CCCCN3CCN(c4ccc5oc(C(N)=O)cc5c4)CC3)c2c1 [Vilazodone hydrochloride] | -24.2
